Compound activity as filed in PubChem.
Hits are enriched below; roughly 1.1% of the tested compounds scored in any of these assays.
MEP2 TOR yeast = modulators of TOR pathway MEP2-GFP in S. cerevisiae; GFP response vs DMSO, % at 10 µM; 330,000 tested, 0.51% active; S. cerevisiae MEP2-GFP strain, flow cytometry GFP, 3 h; 100% = DMSO control level; AID 2016;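 active = GFP response versus DMSO above a set limit, roughly screen mean plus 3 SD, cut at about 180% in these data; inconclusive = fewer than 70 cells counted for a yeast strain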;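 also: median GFP fluorescence of the barcode-gated MEP2-GFP cells per well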
AGP1-GFP MLPCN = modulators of TOR pathway AGP1-GFP in S. cerevisiae; S. cerevisiae AGP1-GFP multiplex flow cytometry, 3 h; GFP as percent of DMSO wells; 320,000 tested, 0.02% active; AID 2066; GFP response vs DMSO, % at 10 µM;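 active = GFP response relative to DMSO above a set limit, near screen average plus 3 SD, cut at about 150% in these data; inconclusive = fewer than 70 cells counted for the yeast strain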;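 also: median GFP channel fluorescence of the gated AGP1 strain per well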
LAP4 TOR yeast = yeast TOR pathway LAP4-GFP modulation | GFP response vs DMSO, % at 10 µM | AID 2023 | 320,000 tested, 0.34% active | S. cerevisiae LAP4-GFP multiplex, flow cytometry GFP, 3 h; median GFP as percent of DMSO wells;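 active = GFP response vs DMSO above a set limit, about the screen mean plus 3 SD, cut at about 150% in these data; inconclusive = under 70 cell events counted for the yeast strain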
VLA-4 inh = inhibition in a human VLA-4 binding assay; VLA-4 expressing cells, ligand binding flow cytometry; inhibition, % (about 7 µM as worked out from the volumes in the protocol); 330,000 tested, 0.2% active; AID 2557; in the data active = inhibition above about 50%
Target sequence (P13612 whole entry, looked up): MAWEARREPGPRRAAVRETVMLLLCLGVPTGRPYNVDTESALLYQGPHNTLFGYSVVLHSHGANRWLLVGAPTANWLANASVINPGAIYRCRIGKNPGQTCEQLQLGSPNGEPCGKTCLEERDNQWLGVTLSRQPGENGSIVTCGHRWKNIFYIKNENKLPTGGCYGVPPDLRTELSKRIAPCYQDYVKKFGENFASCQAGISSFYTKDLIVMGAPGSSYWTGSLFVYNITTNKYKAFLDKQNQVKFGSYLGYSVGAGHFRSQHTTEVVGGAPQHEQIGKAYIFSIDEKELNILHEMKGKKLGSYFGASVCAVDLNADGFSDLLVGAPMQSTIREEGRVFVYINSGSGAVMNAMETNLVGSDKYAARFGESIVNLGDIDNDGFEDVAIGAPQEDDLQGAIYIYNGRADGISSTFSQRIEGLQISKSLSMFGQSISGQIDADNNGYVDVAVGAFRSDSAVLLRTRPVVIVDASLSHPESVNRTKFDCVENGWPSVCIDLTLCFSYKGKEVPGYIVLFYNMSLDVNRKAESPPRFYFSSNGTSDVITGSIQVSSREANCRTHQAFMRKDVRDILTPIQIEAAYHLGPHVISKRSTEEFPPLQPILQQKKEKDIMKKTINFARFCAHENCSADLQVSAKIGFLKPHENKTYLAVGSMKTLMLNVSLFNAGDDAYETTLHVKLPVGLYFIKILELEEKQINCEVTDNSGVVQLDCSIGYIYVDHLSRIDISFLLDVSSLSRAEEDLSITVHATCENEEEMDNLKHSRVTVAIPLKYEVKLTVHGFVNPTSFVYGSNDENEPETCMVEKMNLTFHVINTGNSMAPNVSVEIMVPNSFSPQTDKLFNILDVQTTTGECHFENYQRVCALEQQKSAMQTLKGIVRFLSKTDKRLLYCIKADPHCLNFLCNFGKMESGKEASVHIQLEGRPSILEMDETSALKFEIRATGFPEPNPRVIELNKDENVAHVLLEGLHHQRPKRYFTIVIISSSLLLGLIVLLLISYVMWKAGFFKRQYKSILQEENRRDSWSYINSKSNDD
RPL19A TOR yeast = modulators of TOR pathway RPL19A-GFP in S. cerevisiae; S. cerevisiae RPL19A-GFP strain, flow cytometry, 3 h; stronger effect = lower value; percent response vs DMSO, % at 10 µM; 330,000 tested, 0.3% active;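 active = percent response vs DMSO below 50%; inconclusive = fewer than 70 events counted for the yeast strain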;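 also: median channel GFP fluorescence of the barcoded RPL19A-GFP strain; ratio of sample median GFP to plate DMSO average so 100% = DMSO; lower means less RPL19A-GFP as with rapamycin TOR inhibition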
CIT2 TOR yeast = yeast TOR pathway CIT2-GFP modulation; S. cerevisiae CIT2-GFP strain, flow cytometry, 3 h; 100 means same as DMSO wells; GFP response vs DMSO, % at 10 µM; 320,000 tested, 0.065% active;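 active = GFP response relative to DMSO above a set limit, near the screen mean plus 3 SD, cut at about 150% in these data; inconclusive = Fewer than 70 cells measured for a yeast strain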;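 also: ratio of well median GFP fluorescence to mean of DMSO wells on the plate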
Numbers without * were called inactive; i = inactive; ? = inconclusive; . = not tested or not shown; [ ] = another dose, or the depositor's remark.

SMILES | MEP2 TOR yeast | AGP1-GFP MLPCN | LAP4 TOR yeast | VLA-4 inh | RPL19A TOR yeast | CIT2 TOR yeast
CCCCCNc1nc(-c2ccccc2)cs1 | 238*[may fluoresce violet] | . | 112 | 10 | 58 | ?
COC(=O)C(Cc1c[nH]c2ccccc12)NC(C)=O (configuration not stated) | 98 | 100 | 103 | 1 | 97 | 95
N#Cc1ccc(CN2CCN(C(=O)Cn3nc(C(N)=O)c4ccccc4c3=O)CC2)cc1 | 103 | 91 | 82 | 2 | 95 | 88
Cc1ccc(S(=O)(=O)N2CCC(n3nnc4cc(C)ccc43)CC2)cc1 | 106 | 112 | 99 | 4 | 104 | 101
Cc1ccc(NC(=O)CSC2=C(C#N)C(c3ccco3)CC(=O)N2)cc1 (configuration not stated) | 183*[may fluoresce violet] | 100 | 98 | -5 | 98 | ?
CCOC(=O)C1CCN(C(=O)c2cc3c(=O)n4cccc(C)c4nc3s2)CC1 | 200*[may fluoresce violet] | ? | 76 | -1 | 54 | ?
NS(=O)(=O)c1ccc(Sc2ccc3ccccc3c2)nc1 | 105 | 103 | 103 | 7 | 106 | 104
Cc1cccc(C(=O)OCC(=O)N2CC(=O)Nc3ccccc32)c1C | 112 | 96 | 100 | -12 | 96 | 95
O=C(NN1C(=O)c2ccccc2C1=O)c1ccc2c(c1)C(=O)N(CC1CCCO1)C2=O (configuration not stated) | 101 | 105 | 101 | 1 | 101 | 95
Cc1ccc(C2=N/C(=C\N3CCCCC3)C(=O)O2)cc1 | 184*[may fluoresce violet] | ? | 105 | 1 | 63 | ?
CCOc1ccc2nc(SCC(=O)NCC3CCCO3)c(C#N)cc2c1 (configuration not stated) | 211* | 49 | 112 | 7 | 99 | 93
Cc1ccc(C=C2C(Cl)=C(Cl)C(Cl)=C2Cl)cc1 | 95 | 88 | 155* | -2 | 97 | 86
O=C(/C=C/c1ccccc1)C1=C(O)C(=O)N(CCO)C1c1cccc([N+](=O)[O-])c1 (configuration not stated) | 639* | 48 | 107 | -13 | 59 | 105
Cc1noc(C)c1C(=O)Nc1nnc(-c2ccccc2)s1 | 231*[may fluoresce violet] | 21 | 104 | -4 | 55 | ?
CC1(C)OC(=O)C(=Cc2ccc(-c3ccc(Cl)c(C(=O)O)c3)o2)C(=O)O1 | 91 | 82 | 84 | 1 | 102 | 90
CC(O/N=C(\N)c1ccccc1)C(=O)Nc1cccc(C(F)(F)F)c1 (configuration not stated) | 93 | 94 | 98 | 13 | 93 | 77
Cc1cc(C)n2nc(SCC(=O)N(C)C)nc2n1 | 435*[may fluoresce violet] | ? | 82 | 13 | 43*[may fluoresce violet] | ?
CCOCC(=O)Nc1nnc(SCCOC)s1 | 294*[may fluoresce violet] | ? | 107 | 18 | 15*[may fluoresce violet] | ?
CCCCCN(C(=O)CCC(=O)OCC(=O)c1ccc(C(C)CC)cc1)c1c(N)n(CCCC)c(=O)[nH]c1=O (configuration not stated) | 99 | 101 | 104 | 7 | 94 | 94
CN1c2ccsc2/C(=N/Nc2ccc(F)cc2)CS1(=O)=O | 98 | 103 | 151* | 12 | 95 | 95
COc1cccc2cc3c(=O)oc4ccccc4c3nc12 | 187*[may fluoresce violet] | . | 87 | 11 | 62 | ?
Nc1cccc2c1C(=O)N(C(=O)/C=C/c1ccc(F)cc1)C2=O | 127 | 19 | 206*[may fluoresce violet] | 10 | 89 | ?
Cc1cc(C(=O)N2CCC(Cc3ccccc3)CC2)c(C)o1 | 107 | 97 | 106 | -4 | 104 | 93
Cc1cc(-c2ccccc2)n[nH]1 | 90 | 88 | 119 | -8 | 94 | 87
Cc1ccc(NC(=O)CN2C(=O)c3ccccc3S2(=O)=O)c(C)c1 | 276*[may fluoresce violet] | ? | 68 | 16 | 33*[may fluoresce violet] | ?
SMILES | MEP2 TOR yeast | AGP1-GFP MLPCN | LAP4 TOR yeast | VLA-4 inh | RPL19A TOR yeast | CIT2 TOR yeast
CC1CCN(CCCOc2ccc(Br)cc2Cl)CC1 | 72 | ? | 118 | -3 | 28*[may fluoresce violet] | ?
N#CCn1c(CN2CCCC2)nc2ccccc2c1=O | 107 | 101 | 104 | 5 | 101 | 106
COCCCn1c(O)c(/C=C2\N=C(C#N)C(=Nc3ccc(C)cc3)O2)sc1=S | 756*[may fluoresce violet] | ? | 77 | i | 41*[may fluoresce violet] | ?
O=C(NCCc1ccccc1)c1ccc(CS(=O)(=O)c2ccc(Br)cc2)o1 | 159 | ? | 80 | 5 | 20*[may fluoresce violet] | ?
CCOC(=O)c1cnc2c(-c3ccccc3)c(C)nn2c1N | 100 | 96 | 93 | 6 | 96 | 86
Cc1ccc(C(=O)NCC(=O)OCN2C(=O)c3ccccc3C2=O)cc1C | 98 | 85 | 104 | 14 | 94 | 80
N#C/C(=C\c1ccc(OCCN2CCOCC2)cc1)C(=O)Nc1ccc(S(N)(=O)=O)cc1 | 98 | 97 | 94 | -45 | 104 | 100
COc1ccc(NC(=O)c2cnn3c(C(F)(F)F)cc(-c4ccco4)nc23)cc1OC | 250*[may fluoresce violet] | 27 | 85 | -8 | . | ?
Cc1c(C(=O)Nc2ccccc2)cnn1-c1ccccc1 | 137 | 127 | 155* | 2 | 95 | 77
O=C(CCCN1C(=O)/C(=C/c2ccccc2Cl)SC1=S)Nc1cccnc1 | 96 | 82 | 104 | -3 | 98 | 103
COc1cc2c(cc1OC)CN(C(=O)NS(=O)(=O)c1ccc(C)cc1)CC2 | 582*[may fluoresce violet] | 25 | 86 | 5 | 47*[may fluoresce violet] | ?
O=S(=O)(NCCC1=CCCCC1)c1ccc(OC(F)(F)F)cc1 | 93 | 104 | 100 | 6 | 97 | 108
O=C(c1ccco1)N1CCN(C(=O)c2cc(Cl)nc3ccccc23)CC1 | 103 | 113 | 107 | -6 | 108 | 107
Cn1c(/C=C/c2ccc([N+](=O)[O-])o2)nc2ccccc2c1=O | 248*[may fluoresce green] | 90 | . | -236 | 126 | 180*[may fluoresce green]
CCN(CC)C(=O)Cn1cc(C(=O)C(=O)N(C)C2CCN(C)CC2)c2ccccc21 | 95 | 104 | 97 | -9 | 103 | 105
Cc1ccc(C)c(NC(=O)C[n+]2ccccc2)c1 | 100 | 97 | 89 | 8 | 102 | 103
CO[C@@]1(NC(=O)Cc2cccs2)C(=O)N2C(C(=O)O)=C(COC(N)=O)CS[C@@H]21 | 100 | 83 | 122 | 52* | 102 | 84
COc1ccc(S(=O)(=O)NCCNC(=O)N2CCOCC2)cc1 | 114 | 125 | 114 | -15 | 97 | 173*[may fluoresce green]
Cc1cc2cc3c(cc2nc1SCC(=O)N1CCOCC1)OCO3 | 294*[may fluoresce violet] | 22 | 99 | 7 | 60 | ?
O=C(Nc1nc(-c2ccc(Cl)s2)cs1)c1cccs1 | 97 | 94 | 153* | 8 | 95 | 86
COC(=O)[C@]1(Cc2ccccc2)N[C@H](c2ccc(-c3cccc(Cl)c3)cc2)[C@@H]2C(=O)N(C)C(=O)[C@@H]21 | 94 | 90 | 130 | 14 | 99 | 98
COc1ccc(/C=N/Nc2nnc(C)n2N)cc1OC(C)=O | 192* | 115 | 125 | 0 | 103 | 109
